Sampled rows, rich in hits. Any-hit rate of the full collection: about 9.4%.
ALDH1A1 inh = qHTS Assay for Inhibitors of Aldehyde Dehydrogenase 1 (ALDH1A1) | Aldehyde dehydrogenase 1A1 (Homo sapiens), P00352 | Purified ALDH1A1, NADH fluorescence, propionaldehyde substrate | Potency, µM (series often up to 75.3 µM), actives largely listed as inhibitors | 220,000 tested, 7.3% active | AID 1030, 2008; active means well fitted inhibition curve with a large enough effect, not every such curve was filed as active; inconclusive means small, poorly fitted or top-dose-only effect, or another doubt; inactive means no such curve, though single readings can be large or run the other way
IMPase Li cell = qHTS Assay for Identifying the Cell-Membrane Permeable IMPase Inhibitors: Potentiation with Lithium; CHO-M1 cells, IP1 TR-FRET (IP-One), carbachol + lithium; Potency, µM (titrated, usually from 59.4 µM), hits mostly inhibitors; 210,000 tested, 0.35% active;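 further: IP1 builds up when IMPase is blocked and the TR-FRET signal falls; nearly all actives have a fitted effect of over 50% in size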
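CHO cells stably expressing M1 receptor (2000/well, cultured 16–30 h) treated 30 min at 37C with compound plus low lithium. Cytosolic IP1 by TR-FRET (665/620 ratio and 620 channel) after 10 min lysis; AC50 by Hill fit.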
HttQ103 aggreg = qHTS Multiplex Assay to Identify Dual Action Probes in a Cell Model of Huntington: Aggregate Formation (GFP); 220,000 tested, 1.1% active; PC12 HttQ103-GFP aggregates, Acumen cytometry, 40 h; Potency, µM (highest dose often 46.1 µM), most hits filed as inhibitors; further: nearly all actives have a fitted effect of over 60% in size
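Compounds (qHTS titration) were added to PC12 cells expressing an ecdysone-driven HTT exon 1 Q103–GFP fusion after induction with 100 nM tebufenozide. Aggregate formation was measured as GFP objects in cell lysates.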
HPGD block = qHTS Assay for Inhibitors of HPGD (15-Hydroxyprostaglandin Dehydrogenase); 15-hydroxyprostaglandin dehydrogenase [NAD(+)] (Homo sapiens), P15428; 150,000 tested, 4.3% active; AID 894, 2007; purified HPGD, NADH fluorescence kinetic, PGE2 substrate; Potency, µM, most hits filed as inhibitors; active means well fitted inhibition curve with a large enough effect, not every such curve was filed as active; inconclusive means small, poorly fitted or top-dose-only effect, or another doubt; inactive means no such curve, though single readings can be large or run the other way
Target sequence (P15428 whole entry, looked up): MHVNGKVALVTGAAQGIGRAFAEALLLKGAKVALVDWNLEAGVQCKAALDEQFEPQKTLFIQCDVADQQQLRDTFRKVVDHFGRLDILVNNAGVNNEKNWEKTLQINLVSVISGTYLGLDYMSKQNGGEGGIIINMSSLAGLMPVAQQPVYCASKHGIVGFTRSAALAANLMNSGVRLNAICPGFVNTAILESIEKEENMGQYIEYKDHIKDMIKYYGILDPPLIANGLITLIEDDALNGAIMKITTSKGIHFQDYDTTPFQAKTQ
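20 nM HPGD preincubated 15 min at room temperature with compound in 50 mM Tris-HCl pH 8, 0.01% Tween 20. Started with 1 mM NAD+ and 30 uM prostaglandin E2; NADH fluorescence (360/450 nm) read 5 times over 30-s intervals, last minus first.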
HTT cytoprotect = qHTS Multiplex Assay to Identify Dual Action Probes in a Cell Model of Huntington: Cytoprotection (ATP); Potency, µM (highest dose often 56.4 µM), most hits filed as activators; PC12 HTT-Q103 induced, cytoprotection, ATP luminescence, 40 h; 230,000 tested, 0.14% active; further: nearly all actives have a fitted effect of over 45% in size
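Compounds were screened for protection of PC12 cells against cell death after tebufenozide induction (100 nM final) of mutant Huntingtin exon 1 (Q103) fused to GFP.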
IMPase inh = qHTS Assay for Identifying the Cell-Membrane Permeable IMPase Inhibitors. 120,000 tested, under 10 active. Inositol monophosphatase 1 (Rattus norvegicus), P97697. CHO-M1 cells, IP1 accumulation, HTRF TR-FRET ratio. AID 901, 2007. inhibition (IP1 accumulation), % at 46.1 µM; active means well fitted curve in the direction sought with a large enough effect in the signal ratio, not every such curve was filed as active; inconclusive means small, poorly fitted or top-dose-only effect, or a change in a side signal; inactive means no such curve, though single readings can be large or run the other way; the % refers to the signal ratio;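 further: cells stimulated with carbachol in lithium chloride buffer; higher means more IMPase inhibition seen as more IP1 and lower FRET ratio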
Target sequence (P97697 whole entry, looked up): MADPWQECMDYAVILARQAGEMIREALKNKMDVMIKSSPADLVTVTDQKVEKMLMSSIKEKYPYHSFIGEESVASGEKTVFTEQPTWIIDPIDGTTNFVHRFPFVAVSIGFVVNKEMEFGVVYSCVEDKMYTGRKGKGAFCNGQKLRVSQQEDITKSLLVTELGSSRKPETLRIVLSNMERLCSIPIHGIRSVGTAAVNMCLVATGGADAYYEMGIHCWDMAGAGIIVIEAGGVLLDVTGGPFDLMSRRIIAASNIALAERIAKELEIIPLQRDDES
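Cellular IMPase inhibition is scored as a rise in cytosolic IP1, detected by competitive TR-FRET between d2-labelled IP1 and a europium anti-IP1 antibody. M1-expressing CHO cells were stimulated with carbachol for 30 min at 37C, with lithium (50 mM LiCl) present in the buffer.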
A number is an active result; . = inactive; ? = inconclusive; / = not tested or not shown; [ ] = another dose, or the depositor's remark. Unless noted, the call rests on the fitted dose curve; in most records, active means well fitted curve in the direction sought with a large enough effect; inconclusive means small, poorly fitted or top-dose-only effect, or another doubt; inactive means no such curve, though single readings can be large; an effect the other way counts as inactive or inconclusive.

SMILES | ALDH1A1 inh | IMPase Li cell | HttQ103 aggreg | HPGD block | HTT cytoprotect | IMPase inh
COc1ccc(NS(=O)(=O)c2cc(OC)ccc2NC(=O)c2cc(C)oc2C)cc1 | 3.16µM | . | . | . | . | .
CCN(CC)CCNC(=O)c1ccc(-n2c(C)cc3c2CCCC3=O)cc1 | . | . | . | / | . | /
COc1cc(C2C=C(C34CC5CC(CC(C5)C3)C4)NC(=S)N2)cc(OC)c1OC (centres undefined) | 1.1µM | . | . | . | . | .
O=C(Nc1nc2c(F)cc(F)cc2s1)C1CC(=O)N(Cc2ccco2)C1 (centres undefined) | 14µM | / | .[9.22 µM] | / | .[10 µM] | /
CCS(=O)(=O)Nc1ccc(Cc2ccncc2)cc1 | . | . | . | 1.3µM | . | .
COc1ccc(OC)c(CN2CCN(C(=O)c3cccc4ccccc34)CC2)c1 | 25.1µM | . | . | . | .[10 µM] | .
CC(CC(=O)c1cccs1)CC(=O)c1cccs1 | 7.9µM | . | . | 13µM | .[10 µM] | .
C[C@@H]1C(=O)O[C@H]2[C@@H](O)[C@@]34[C@H]5CC(C(C)(C)C)[C@]36[C@@H](OC(=O)[C@@H]6O)O[C@@]4(C(=O)O5)[C@@]12O (some centres undefined) | . | . | / | . | .[1.9 µM] | .
CC1CCCN(C(=O)CCCn2c(=S)[nH]c3ccccc3c2=O)C1 (centres undefined) | 17.8µM | . | .[9.22 µM] | 7.94µM | . | .
CCN1C(=O)[C@H]2[C@H]3[C@H](O)[C@H](O)C/C(=N/O[C@@H](C)c4cc(-c5c(C)cc(C)cc5C)no4)[C@@H]3CC[C@@H]2C1=O | .[13.5 µM] | / | / | / | .[10 µM] | /
CNC(=O)c1ccc(Nc2nnc(-c3ccc(C)c(S(=O)(=O)NC(C)(C)C)c3)c3ccccc23)cc1 | / | / | / | / | / | .
COc1cccc(CS(=O)(=O)c2nnnn2C2CCCCC2)c1 | . | . | / | . | . | /
CCOC(=O)C1CCCN(c2nnnn2-c2ccccc2)C1 (centres undefined) | 7.1µM | . | . | . | .[10 µM] | .
CC1Cc2c(-c3ccccc3)nc3c(c2CO1)CN(CCOc1ccccc1)CC3 (centres undefined) | .[13.5 µM] | / | / | / | .[10 µM] | /
O=S(=O)(c1cccc(C(F)(F)F)c1)N1CCN(C(=S)NCc2ccco2)CC1 | . | . | ? | . | ? | /
COc1ccc(C2=NN(C(=S)Nc3ccccc3)C(c3ccccc3)C2)cc1 (centres undefined) | 12.6µM | . | . | . | / | /
CN(C)S(=O)(=O)c1cccc(NC(=O)COC(=O)/C=C/c2ccco2)c1 | . | . | . | . | .[10 µM] | /
O=C(NCc1ccco1)C(c1cccs1)N(C(=O)Cc1cccs1)c1ccccc1 (centres undefined) | . | . | . | . | .[10 µM] | .
CSc1ncnc2c1ncn2[C@@H]1O[C@@H](CO)[C@H](O)O[C@@H]1O | .[13.5 µM] | . | / | . | .[10 µM] | /
O=C(CSc1ccc2c(c1)OCCO2)NCC1CCCO1 (centres undefined) | ? | . | . | 15.8µM | . | .
CN(C)C(=O)c1ccc(-c2nc(N3CCOCC3)c3ccccc3n2)cc1 | ? | . | / | / | . | /
Nc1c(N=Nc2ccccc2F)c(=O)[nH]n1-c1ccccc1 | . | . | . | . | . | .
Cc1cc(C)n(-c2nc3cc(Cl)ccc3nc2N2CCN(c3cccc(C)c3C)CC2)n1 | / | / | / | / | / | .
CCC(Sc1nc(C)cc(=O)[nH]1)C(=O)Nc1sc2c(c1C#N)CCCC2 (centres undefined) | ? | . | ? | . | . | .
CC(C)N(Cc1nnc(-c2ccccc2Cl)o1)C(=O)c1cccc(C#N)c1 | 6.3µM | . | . | . | . | .
NC(=O)c1c(NC(=S)Nc2ccccc2)sc2c1CCCC2 | 7.9µM | . | . | / | . | /
Cc1c(C(=O)N2CC(C)OC(C)C2)sc2nc(-c3ccc(F)cc3)cn12 (centres undefined) | . | . | . | 35µM | . | .
COc1cc([C@H](O)CO)ccc1O | / | / | / | / | .[1.9 µM] | .
COc1ccc([N+](=O)[O-])cc1/C=N/NC(=O)CNC(=O)c1cccc(F)c1 | ? | . | . | 25µM | .[10 µM] | .
